# Screening results: PubChem BioAssay, Broad Institute
# Tg IFNy HTS: T. gondii growth inhibition under IFN-gamma; activity change, negative = inhibition, % (no concentration beside the values); 3.8% of 69,000 active; Toxoplasma gondii growth in IFN-gamma-treated host cells; stronger effect = lower value; in the data active = activity change below about -70%, passing the limit was not always enough;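 note: host cells are HeLa cells infected with Toxoplasma gondii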
# Active calls of the source: *; i = inactive; ! = a repeat was not active. Only a selection was taken, and hits are over-represented in it overall.
SMILES,Tg IFNy HTS
C[C@H]1CN([C@@H](C)CO)S(=O)(=O)c2ccc(C#CC(C)(C)O)cc2O[C@@H]1CN(C)Cc1ccc(F)cc1,-2
CCOc1cccc(C2c3[nH]c4ccccc4c3CCN2C(=O)c2cc(OC)c(OC)c(OC)c2)c1 (centres undefined),-52
CCN1C(=O)[C@@H]2CN(CCOC)C[C@@H]2C12CCN(C(=O)CC(C)C)CC2,-5
CCCc1c(-c2nc(-c3ccc(C(C)(C)C)cc3)no2)cnn1-c1ccccc1,-97*
O=C(NCc1cccc(O)c1)Nc1nc(-c2ccncc2)cs1,-74*
Clc1nnc(N2CCCCC2)c2ccccc12,-88*
c1ccc(-c2ccccn2)nc1,-5
O=C(O)c1cc([N+](=O)[O-])ccc1NCCCc1ccccc1,30
CC(C)NC(=O)N1CCC2(CC1)CC1(CCN(C(=O)N(C)C)CC1)C(=O)N2C,6
COc1ccc(CNC(=O)c2nc(N3CCOCC3)c3ccccc3n2)cc1,-4
COc1ccccc1-c1nc(Cn2ccn3nc(-c4ccc(F)cc4)cc3c2=O)c(C)o1,303
Nc1cnc(-c2ccc(OC(F)(F)F)cc2)cn1,-4
CCc1ccc(S(=O)(=O)N2CCc3nc(-c4ccc(OC)cc4)sc3C2)cc1,-15
C[C@@H]1CCCCO[C@@H](CN(C)S(=O)(=O)c2ccc(Cl)cc2)[C@@H](C)CN([C@@H](C)CO)C(=O)c2cc(NC(=O)Nc3ccc(C(F)(F)F)cc3)ccc2O1,176
COc1cccc(N(Cc2nc(-c3cccc(Cl)c3)oc2C)S(=O)(=O)c2ccccc2)c1,-35
COc1ccccc1N1CC(NC(=O)C2(c3cc(C)cc(C)c3)CCOCC2)CC1=O (centres undefined),-2
Cc1ccc(N2C(=O)CC(Sc3ccccn3)C2=O)cc1 (centres undefined),-11
S=c1nc[nH]c2nc[nH]c12,-71*
Cc1ccc(NC(=O)C(=O)NCCc2sc(-c3cccc(F)c3)nc2C)cc1F,51
CN(C)C(=O)N1CCC2(CCC2NC(=O)c2cnccn2)CC1 (centres undefined),3
COc1ccc(C(=O)Nc2ccc3c(c2)nc(C(F)(F)F)n3C)cn1,20
CCN(C(=O)c1cccc(NC(=O)CN2CCOC2=O)c1)c1ccccc1,6
Cc1cccc(C2c3[nH]c4ccccc4c3CCN2C(=O)c2ccccc2)c1 (centres undefined),135
Cc1nn(Cc2nc(-c3ccc(NC(=O)c4ccc(F)cc4)cc3)oc2C)c(C)c1C,112
CCOc1ccccc1-c1ccccc1NC(=O)c1cc(-c2ccc(F)cc2)no1,-9
SMILES,Tg IFNy HTS
Cc1ccccc1NC(=O)C12CCC(C)(c3nc4ccccc4nc31)C2(C)C (centres undefined),-68
COc1ccc(C#Cc2cccc(-c3nc(C(=O)N4CCN(Cc5ccccc5)CC4)cc4c3[C@@H](CCO)N(S(=O)C(C)(C)C)C4)c2)cc1OC (some centres undefined),-48
Cc1cc(C)cc(NC(=O)CC(=O)NCc2ccccc2)c1,-86*
CCOC(=O)C(C)NC(=O)c1nc(-c2ccc(C)cc2)n2c1CCCCC2 (centres undefined),-106*
COc1ccccc1C(CCNS(=O)(=O)c1ccccc1)c1ccc2c(c1)OCO2 (centres undefined),-75*
CC(C)N1CCC2(CCCN(C(=O)c3ccoc3)C2)CC1,91
COc1ccccc1-c1cc(C(=O)Nc2cccc(CCc3ccncc3)c2)[nH]n1,-92*
COc1ccc(CNC(=O)c2c(O)c3cccnc3n(-c3cccc(F)c3)c2=O)cc1,183
Cc1oc(-c2ccc(OC(C)C)cc2)nc1CSc1nc2c(=O)[nH]cnc2n1C,-33
Cc1ccc(C2c3[nH]c4ccccc4c3CCN2C(=O)c2cccc(Cl)c2)cc1 (centres undefined),-89*
CC(=O)O[C@]1(C(C)=O)CC[C@H]2[C@@H]3C=CC4=CC(=O)CC[C@]4(C)[C@H]3CC[C@@]21C,14
CC(C)CN1CC[C@H]2[C@@H]1CCN2S(=O)(=O)c1cccs1,-4
Cc1nc(-c2ccc(F)cc2)sc1CCNC(=O)C12CC3CC(CC(C3)C1)C2,-91*
COCCN1C(=O)N(Cc2ccccc2)C2(CCN(Cc3ccc4c(c3)Cc3ccccc3-4)CC2)C1=O,-47
CC1CCN(S(=O)(=O)c2ccc3c(c2)CCC(=O)N3CC(=O)Nc2cccc(F)c2)CC1,-11
Cc1ccc(CN2CCC3(CC2)c2ncc(-c4ccccc4)n2CCN3C)o1,-50
O=C(Cc1cccc(F)c1)N1C[C@@H]2CN(CC3CC3)CCO[C@@H]2C1,-22
O=C(Nc1ccc(F)c(Cl)c1)c1c(O)c2cccnc2n(-c2cccc(F)c2)c1=O,-102*
COc1ccc(S(=O)(=O)NCCc2csc(-c3ccc(Cl)cc3)n2)cc1C,-53
Cc1cc(C)n(-c2ncc(S(=O)(=O)C(C)(C)C)c(N)n2)n1,60
C=CCc1cccc2cc(C(=O)N3CCN(c4ccc(F)cc4)CC3)c(=O)oc12,-68
Cc1oc(C2CCN(C(=O)c3cc(F)ccc3F)CC2)nc1C(=O)N1CCCC1,36
O=C(CN1CCN(C(=O)c2ccco2)CC1)Nc1cccc2ccccc12,13
Cc1cn([C@H]2O[C@@H](CO)[C@H](O)[C@@H]2F)c(=O)[nH]c1=O,18
CN(Cc1ccccn1)C(=O)C1=NOC2(CCN(S(=O)(=O)c3ccc(F)cc3)C2)C1 (centres undefined),-80*
SMILES,Tg IFNy HTS
CCCN1C(=O)CCc2cc(NC(=O)c3cccc(C#N)c3)ccc21,-17
Cc1cccc(NC(=O)N2CCC(c3nc(C(=O)N(C)C)c(C)o3)CC2)c1C,-13
COC(=O)CCNc1ccc(Cl)cc1,23
CCS(=O)(=O)N1Cc2nccn2CC(Cn2nc(C)nc2C)C1 (centres undefined),-4
Cn1c2ccccc2c2c3c(c4c5ccccc5n(CCC#N)c4c21)CNC3=O,-63
C=CC(=O)Nc1cccc(Sc2nc(Nc3ccc(N4CCN(C)CC4)cc3)ncc2Cl)c1,-82*
COc1nc(C)cc(C)c1CNC(=O)c1cc2n(n1)CCCN(C)C2,5
COc1ccc(-c2nnc(-c3nc(Nc4cccc(OC)c4)c4ccccc4n3)o2)cc1,101
COc1ccc(-c2cc(F)c(OC)c(F)c2)cn1,-9
COCCN1C(=O)CCC12CCN(C(=O)COC)CC2,0
O=C1NCC(=O)N2CCN(C(=O)CCN3CCCCCC3=O)CC12 (centres undefined),-4
CCOC(=O)c1nc(N(C)c2ccccc2C)c2ccccc2n1,-18
CCS(=O)(=O)N1CCN(C(=O)c2cc(CC(C)C)[nH]n2)CC1,-5
O=C(Nc1ccc2c(c1)ncn2-c1ccccc1)c1cccs1,-95*
O=C(CN1C(=O)CCc2cc(Br)ccc21)NCc1cccs1,-19
c1ccc(CCCCNC2CCC3(CCNCC3)CC2)nc1,-5
NC(=O)COc1ccc(CN2CCNC(C(=O)NC3CC3)C2)cc1Cl (centres undefined),-45
CCOc1cc2ncc(C#N)c(Nc3ccc(OCc4ccccn4)c(Cl)c3)c2cc1NC(=O)/C=C/CN(C)C,-81*
CC(C)(C)c1csc(NC(=O)Nc2ccc(Cl)cc2)n1,-103*
Cc1ccc(N2CCC3(CC2)CC(OCC(=O)N(C)C)CO3)nn1 (centres undefined),1
CN1CCN(CCn2cnc(-c3ccccc3)c2-c2cnc[nH]2)CC1,-2
Cc1ccc(C)c(-c2coc(-c3ccc(NC(=O)Nc4ccccc4F)cc3)n2)c1,-35
COc1ccc2ncc3c(c2c1)-c1cc(Cl)ccc1OC3,255
CC(=O)N1CCc2nc(C)nc(NCC[C@@H]3C[C@@H]4C=C[C@H]3C4)c2CC1,5
CCN1CCNC(=O)C12CCN(Cc1nccs1)CC2,0
Cc1noc(C)c1C(=O)NCc1ccc(-c2csnn2)cc1,18
COc1ccc(C(C)NC(=O)c2cn3c(n2)CCCC3)cc1OC (centres undefined),110
